Several values for one entry are separate records, joined by “and”; a condition that tells them apart may be missing. Identical values can stand only once. About 2,000 (36%) of roughly 5,500 compounds were called active. Not shown: some 18% with an inconclusive outcome. No stated cut-off is given here; in the data, active means normalized growth mostly below about 0.91 (no sharp cut-off); inconclusive means no clear call, values can overlap the other calls; inactive means mostly above about 0.92. This is one part of the list.
Test: chemical genetic growth profiling, strain panel (AID 1159580);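 further: tested at 20 µM; growth read once vehicle control cultures reached saturation at 30 °C; 1 = growth at the plate median or of vehicle wells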
Conditions: growth OD

Measured: normalized growth

O=C(O)c1cc(=O)c2ccccc2[nH]1
inactive: S. cerevisiae deletion strains, locus YJR075W, strain HOC1, stronger effect = lower value 0.999 | S. cerevisiae deletion strains, locus YKL009W, strain mrt4, stronger effect = lower value 1.01 | S. cerevisiae deletion strains, locus YKL068W, stronger effect = lower value 0.991 | S. cerevisiae deletion strains, locus YKL085W, strain MDH1 (second series), stronger effect = lower value 0.998 | S. cerevisiae deletion strains, locus YKL085W, strain MDH1, stronger effect = lower value 0.998 | S. cerevisiae deletion strains, locus YKL160W, strain elf1, stronger effect = lower value 0.993 | S. cerevisiae deletion strains, locus YKL190W, strain CNB1, stronger effect = lower value 1 | S. cerevisiae deletion strains, locus YKR001C, strain vps1, stronger effect = lower value 1.01 | S. cerevisiae deletion strains, locus YKR026C, strain gcn3, stronger effect = lower value 0.98 | S. cerevisiae deletion strains, locus YKR091W, strain srl3, stronger effect = lower value 0.993 | S. cerevisiae deletion strains, locus YLL001W, strain dnm1, stronger effect = lower value 0.991 | S. cerevisiae deletion strains, locus YLL026W, stronger effect = lower value 0.994 | S. cerevisiae deletion strains, locus YLL041C, strain sdh2, stronger effect = lower value 0.98 | S. cerevisiae deletion strains, locus YLR027C, strain aat2, stronger effect = lower value 0.989 | S. cerevisiae deletion strains, locus YLR039C, strain RIC1, stronger effect = lower value 1.01 | S. cerevisiae deletion strains, locus YLR058C, strain SHM2, stronger effect = lower value 0.972 | S. cerevisiae deletion strains, locus YLR102C, strain apc9, stronger effect = lower value 1 | S. cerevisiae deletion strains, locus YLR113W, strain HOG1, stronger effect = lower value 1.01 | S. cerevisiae deletion strains, locus YLR221C, strain rsa3, stronger effect = lower value 0.973 | S. cerevisiae deletion strains, locus YLR258W, strain gsy2, stronger effect = lower value 0.98 | S. cerevisiae deletion strains, locus YLR262C, strain YPT6 (second series), stronger effect = lower value 1.04 | S. cerevisiae deletion strains, locus YLR262C, strain YPT6, stronger effect = lower value 1 | S. cerevisiae deletion strains, locus YLR268W, strain sec22, stronger effect = lower value 1.01 | S. cerevisiae deletion strains, locus YLR320W, strain mms22, stronger effect = lower value 0.977 | S. cerevisiae deletion strains, locus YLR330W, strain CHS5, stronger effect = lower value 0.989 | S. cerevisiae deletion strains, locus YLR342W, strain FKS1 (second series), stronger effect = lower value 1.01 | S. cerevisiae deletion strains, locus YLR342W, strain FKS1, stronger effect = lower value 0.986 | S. cerevisiae deletion strains, locus YLR357W, strain rsc2, stronger effect = lower value 0.936 | S. cerevisiae deletion strains, locus YLR370C, strain arc18, stronger effect = lower value 0.987 | S. cerevisiae deletion strains, locus YLR371W, strain rom2, stronger effect = lower value 0.986 | S. cerevisiae deletion strains, locus YLR384C, strain iki3, stronger effect = lower value 0.942 | S. cerevisiae deletion strains, locus YLR418C, strain cdc73, stronger effect = lower value 1.05 | S. cerevisiae deletion strains, locus YML016C, strain PPZ1, stronger effect = lower value 0.984 | S. cerevisiae deletion strains, locus YML032C, strain rad52, stronger effect = lower value 0.976 | S. cerevisiae deletion strains, locus YML120C, strain ndi1, stronger effect = lower value 0.99 | S. cerevisiae deletion strains, locus YML124C, strain tub3, stronger effect = lower value 0.992 | S. cerevisiae deletion strains, locus YMR058W, strain fet3, stronger effect = lower value 0.99 | S. cerevisiae deletion strains, locus YMR078C, strain ctf18, stronger effect = lower value 0.984 | S. cerevisiae deletion strains, locus YMR125W, strain sto1, stronger effect = lower value 0.972 | S. cerevisiae deletion strains, locus YMR129W, stronger effect = lower value 1 | S. cerevisiae deletion strains, locus YMR205C, strain PFK2, stronger effect = lower value 0.986 | S. cerevisiae deletion strains, locus YMR223W, strain ubp8, stronger effect = lower value 0.985 | S. cerevisiae deletion strains, locus YMR231W, strain pep5, stronger effect = lower value 0.973 | S. cerevisiae deletion strains, locus YMR263W, strain SAP30, stronger effect = lower value 0.988 and 0.996 | S. cerevisiae deletion strains, locus YMR307W, strain GAS1, stronger effect = lower value 1.09 | S. cerevisiae deletion strains, locus YNL067W, strain RPL9B, stronger effect = lower value 0.998 | S. cerevisiae deletion strains, locus YNL071W, strain lat1, stronger effect = lower value 1.01 | S. cerevisiae deletion strains, locus YNL128W, strain TEP1, stronger effect = lower value 0.963 | S. cerevisiae deletion strains, locus YNL153C, strain GIM3, stronger effect = lower value 1 and 1.01 | S. cerevisiae deletion strains, locus YNL175C, strain NOP13, stronger effect = lower value 0.978 | S. cerevisiae deletion strains, locus YNL183C, strain NPR1, stronger effect = lower value 0.893 | S. cerevisiae deletion strains, locus YNL197C, strain WHI3, stronger effect = lower value 0.981 | S. cerevisiae deletion strains, locus YNL209W, strain ssb2, stronger effect = lower value 0.989 | S. cerevisiae deletion strains, locus YNL224C, strain SQS1, stronger effect = lower value 0.989 | S. cerevisiae deletion strains, locus YNL233W, strain BNI4, stronger effect = lower value 0.993 | S. cerevisiae deletion strains, locus YNL248C, strain rpa49, stronger effect = lower value 0.987 | S. cerevisiae deletion strains, locus YNL250W, strain rad50, stronger effect = lower value 0.976 | S. cerevisiae deletion strains, locus YNL271C, strain bni1, stronger effect = lower value 0.997 | S. cerevisiae deletion strains, locus YNL298W, strain CLA4, stronger effect = lower value 1 | S. cerevisiae deletion strains, locus YNL307C, strain MCK1, stronger effect = lower value 0.998 | S. cerevisiae deletion strains, locus YNL322C, strain KRE1 (second series), stronger effect = lower value 0.975 | S. cerevisiae deletion strains, locus YNL322C, strain KRE1, stronger effect = lower value 0.991 and 1 | S. cerevisiae deletion strains, locus YNR049C, strain mso1, stronger effect = lower value 0.983 | S. cerevisiae deletion strains, locus YNR052C, strain pop2, stronger effect = lower value 1 | S. cerevisiae deletion strains, locus YOL006C, strain TOP1, stronger effect = lower value 1 | S. cerevisiae deletion strains, locus YOL012C, strain htz1 1.51 | S. cerevisiae deletion strains, locus YOL147C, strain pex11, stronger effect = lower value 0.999 | S. cerevisiae deletion strains, locus YOR001W, strain rrp6, stronger effect = lower value 0.954 | S. cerevisiae deletion strains, locus YOR061W, strain CKA2, stronger effect = lower value 0.969 | S. cerevisiae deletion strains, locus YOR069W, strain VPS5, stronger effect = lower value 0.995 | S. cerevisiae deletion strains, locus YOR070C, strain gyp1, stronger effect = lower value 0.995 | S. cerevisiae deletion strains, locus YOR080W, strain dia2, stronger effect = lower value 0.974 | S. cerevisiae deletion strains, locus YOR083W, strain WHI5 (second series), stronger effect = lower value 1.02 | S. cerevisiae deletion strains, locus YOR083W, strain WHI5, stronger effect = lower value 0.999 | S. cerevisiae deletion strains, locus YOR106W, strain vam3, stronger effect = lower value 1.01 | S. cerevisiae deletion strains, locus YOR136W, strain idh2, stronger effect = lower value 0.99 | S. cerevisiae deletion strains, locus YOR144C, strain elg1, stronger effect = lower value 0.994 | S. cerevisiae deletion strains, locus YOR184W, strain ser1, stronger effect = lower value 0.994 | S. cerevisiae deletion strains, locus YOR231W, strain MKK1, stronger effect = lower value 0.988 | S. cerevisiae deletion strains, locus YOR265W, strain rbl2, stronger effect = lower value 1 | S. cerevisiae deletion strains, locus YOR270C, strain vph1, stronger effect = lower value 1 | S. cerevisiae deletion strains, locus YOR290C, strain snf2, stronger effect = lower value 0.986 | S. cerevisiae deletion strains, locus YOR316C, strain cot1, stronger effect = lower value 0.983 | S. cerevisiae deletion strains, locus YPL051W, strain arl3, stronger effect = lower value 0.997 | S. cerevisiae deletion strains, locus YPL055C, strain LGE1, stronger effect = lower value 0.976 and 1.01 | S. cerevisiae deletion strains, locus YPL078C, strain atp4, stronger effect = lower value 0.987 | S. cerevisiae deletion strains, locus YPL106C, strain sse1, stronger effect = lower value 0.972 | S. cerevisiae deletion strains, locus YPL240C, strain hsp82, stronger effect = lower value 0.982 | S. cerevisiae deletion strains, locus YPL241C, strain CIN2, stronger effect = lower value 0.996 | S. cerevisiae deletion strains, locus YPL256C, strain CLN2, stronger effect = lower value 0.954 | S. cerevisiae deletion strains, locus YPR119W, strain clb2, stronger effect = lower value 0.99 | S. cerevisiae deletion strains, locus YPR141C, strain kar3, stronger effect = lower value 0.977 | S. cerevisiae deletion strains, locus YPR163C, strain tif3, stronger effect = lower value 0.997 | S. cerevisiae deletion strains, locus YPR167C, strain met16, stronger effect = lower value 0.997 | S. cerevisiae deletion strains, strain wtn01, stronger effect = lower value 0.992 | S. cerevisiae strains, strain wild type, stronger effect = lower value 0.992
